Measured values taken from PubChem BioAssay (NCATS).
“And” between values parts separate entries of the source, which are not always exact repeats. Equal values may be shown once. Records with an inconclusive call do not appear. A call without a number means that no potency is given here. The source holds several records for some structures; these can differ, active in one and inactive in another. The source made the active and inactive calls. Calls come from the whole dose curve; as a rule, active = well fitted curve in the direction sought with a large enough effect; inconclusive = small, poorly fitted or top-dose-only effect, or another doubt; inactive = no such curve, though single readings can be large; an effect the other way counts as inactive or inconclusive.

Tests used:
TAB109 = assay: qHTS profiling for inhibitors of Plasmodium falciparum proliferation (AID 504749); note: nearly all actives have a fitted effect of over 60% in size; conditions: P. falciparum in erythrocytes, SYBR Green DNA, 72 h; series mostly up to 28.7 µM
Outline: (§1)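 In a 72 h erythrocytic culture (37 C, humidified, 5% CO2) at 2.5% hematocrit and 0.3% starting parasitemia, compounds were tested; SYBR Green I in detergent lysis buffer stained parasite DNA overnight.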

TAB113 = assay: as above; conditions: P. falciparum in erythrocytes, SYBR Green DNA, 72 h; series mostly up to 28.7 µM
Outline: as §1

TAB165 = assay: as above; conditions: P. falciparum in erythrocytes, SYBR Green DNA, 72 h; series mostly up to 28.7 µM
Outline: as §1

W2 = assay: as above; conditions: P. falciparum in erythrocytes, SYBR Green DNA, 72 h; series mostly up to 28.7 µM
Outline: as §1

CRL-7250 = normal cell line; assay: Cytotoxic Profiling of Annotated Libraries Using Quantitative High-Throughput Screening (AID 1296008); conditions: Five cell lines viability, CellTiter-Glo ATP luminescence, 48-72 h; max response: stronger effect = lower value; note: nearly all actives have a fitted effect of over 60% in size
Outline: (§2)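 Cytotoxicity was measured as CellTiter-Glo ATP luminescence, read after 10 min at room temperature. Compound treatment of the cells lasted 48 or 72 hr at 37 degrees Celsius in a qHTS format.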

HEK293 = assay: as above; conditions: Five cell lines viability, CellTiter-Glo ATP luminescence, 48-72 h; max response: stronger effect = lower value
Outline: as §2

HaCat [1] = assay: as above; conditions: Five cell lines viability, CellTiter-Glo ATP luminescence, 48-72 h; max response: stronger effect = lower value
Outline: as §2

KB-3-1 = assay: as above; conditions: Five cell lines viability, CellTiter-Glo ATP luminescence, 48-72 h; max response: stronger effect = lower value
Outline: as §2

NIH3T3 [2] = assay: as above; conditions: Five cell lines viability, CellTiter-Glo ATP luminescence, 48-72 h; max response: stronger effect = lower value
Outline: as §2

HEK293T = assay: qHTS assay to identify novel small-molecules to repurpose for Merkel cell carcinoma treatment (AID 1296009); conditions: MCC and control cell lines, CellTiter-Glo viability, 72 h; at 44.8 µM (top of the series) unless noted; note: nearly all actives have a fitted effect of over 60% in size
Outline: (§3)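 Cell viability measured by CellTiter-Glo following 72 hr compound treatment at 37 degree celsius, with NPC and MIPE libraries tested in 8- and 11-point concentration series.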

MCC-13 = assay: as above; conditions: MCC and control cell lines, CellTiter-Glo viability, 72 h; series mostly up to 46 µM
Outline: as §3

MCC-26 = assay: as above; conditions: MCC and control cell lines, CellTiter-Glo viability, 72 h; series mostly up to 46 µM
Outline: as §3

MKL-1 = assay: as above; conditions: MCC and control cell lines, CellTiter-Glo viability, 72 h; series mostly up to 46 µM
Outline: as §3

MKL-2 = assay: as above; conditions: MCC and control cell lines, CellTiter-Glo viability, 72 h; series mostly up to 46 µM
Outline: as §3

NIH3T3 [3] = assay: as above; conditions: MCC and control cell lines, CellTiter-Glo viability, 72 h
Outline: as §3

UISO = assay: as above; conditions: MCC and control cell lines, CellTiter-Glo viability, 72 h; series mostly up to 46 µM
Outline: as §3

WaGa = assay: as above; conditions: MCC and control cell lines, CellTiter-Glo viability, 72 h; series mostly up to 46 µM
Outline: as §3

C33A = assay: Primary qHTS to identify gynecologic anti-cancer compounds using libraries of approved drugs and bioactive compounds (AID 1345084); conditions: Gynecologic cancer cell panel viability, ATPlite luminescence, 48 h; series mostly up to 57.5 µM; note: nearly all actives have a fitted effect of over 55% in size
Outline: (§4)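 In this quantitative HTS, cell killing is estimated from loss of ATP-dependent luciferase light. Cells see five compound concentrations over a 48 h exposure.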

HACAT [4] = assay: qHTS assay to identify novel small-molecules to repurpose for Merkel cell carcinoma treatment (AID 1296009); conditions: MCC and control cell lines, CellTiter-Glo viability, 72 h; at 44.8 µM (top of the series) unless noted; note: nearly all actives have a fitted effect of over 60% in size
Outline: as §3

CAOV3 = assay: Primary qHTS to identify gynecologic anti-cancer compounds using libraries of approved drugs and bioactive compounds (AID 1345084); conditions: Gynecologic cancer cell panel viability, ATPlite luminescence, 48 h; series mostly up to 57.5 µM; note: nearly all actives have a fitted effect of over 55% in size
Outline: as §4

[5] = at 44.8 µM (top of the series) unless noted
Potency is the fitted concentration of half-maximal effect.

CNC[C@H](O)c1ccc(O)c(O)c1
Potency (TAB109): inactive | Potency (TAB113): inactive | Potency (TAB165): inactive | Potency (W2): inactive | max response (CRL-7250): -3.3% (inactive) and -3.53% (inactive) | max response (HEK293): -3.32% (inactive) | outcome (HEK293): inactive | max response (HaCat [1]): -1.14% (inactive) and -13.4% (inactive) | max response (KB-3-1): 2.62% (inactive) | outcome (NIH3T3 [2]): inactive | outcome (HEK293T): inactive [at 17.4 µM] | Potency (MCC-13): inactive | Potency (MCC-26): inactive | Potency (MKL-1): inactive | Potency (MKL-2): inactive | outcome (NIH3T3 [3]; at 17.4 µM (top of the series)): inactive | outcome (NIH3T3 [3]; at 92 µM (top of the series)): inactive | Potency (UISO): inactive | Potency (WaGa): inactive | Potency (C33A): inactive

Nc1nc(OCc2ccccc2)c2[nH]cnc2n1
max response (CRL-7250): 0.448% (inactive) | outcome (HEK293): inactive | outcome (HaCat [1]): inactive | max response (KB-3-1): 5.98% (inactive) | outcome (NIH3T3 [2]): inactive | outcome (HACAT [4]): inactive | outcome (HEK293T): inactive | Potency (MCC-13): inactive | Potency (MCC-26): inactive | Potency (MKL-1): inactive | Potency (MKL-2): inactive | outcome (NIH3T3 [3]; [5]): inactive | Potency (UISO): inactive | Potency (WaGa): inactive

Cc1cc(=O)c2c(O)c3c(O)cc(=O)c4c3c3c(cc(O)c1c23)C(C)(C)C=4O
Potency (TAB109): 2240 nM (active) | Potency (TAB113): 1580 nM (active) | Potency (TAB165): 1780 nM (active) | Potency (W2): 1350 nM (active) | Potency (CRL-7250): 3.66 µM (active) and 13.2 µM (active) | Potency (HEK293): 2.59 µM (active) and 3.72 µM (active) | Potency (HaCat [1]): 1300 nM (active) | outcome (HaCat [1]): inactive | Potency (KB-3-1): 11.6 µM (active) and 23.5 µM (active) | max response (NIH3T3 [2]): -0.918% (inactive) | outcome (HACAT [4]): inactive | Potency (MCC-13): inactive | Potency (MCC-26): inactive | Potency (MKL-1): inactive | Potency (MKL-2): inactive | Potency (UISO): inactive | Potency (WaGa): inactive | Potency (C33A): 3550 nM (active) | Potency (CAOV3): 4470 nM (active)

Cc1ccc(S(=O)(=O)NC(=O)NN2CC3CCCC3C2)cc1 (configuration not stated)
outcome (CRL-7250): inactive | max response (HEK293): 2.56% (inactive) | outcome (HaCat [1]): inactive | max response (KB-3-1): 5.5% (inactive) and -19.7% (inactive) | max response (NIH3T3 [2]): 2.24% (inactive) and -2.1% (inactive) | outcome (HACAT [4]): inactive | Potency (MCC-13): inactive | Potency (MCC-26): inactive | Potency (MKL-1): inactive | Potency (MKL-2): inactive and 26.4 µM (active) | Potency (UISO): inactive | Potency (WaGa): inactive | Potency (C33A): inactive | Potency (CAOV3): inactive

C[Se]CCC(N)C(=O)O (configuration not stated)
Potency (TAB109): inactive | Potency (TAB113): inactive | Potency (TAB165): inactive | max response (CRL-7250): -3.1% (inactive) | max response (HEK293): -11.1% (inactive) | max response (HaCat [1]): -19.1% (inactive) | max response (KB-3-1): -9.75% (inactive) | outcome (NIH3T3 [2]): inactive | Potency (MCC-13): inactive | Potency (MCC-26): inactive | Potency (MKL-1): inactive | Potency (MKL-2): inactive | outcome (NIH3T3 [3]; [5]): inactive [at 92 µM] | Potency (UISO): inactive | Potency (WaGa): inactive

CCOC(=O)C1=C(O)C(=O)N(Cc2ccccc2)C1
max response (CRL-7250): 2.77% (inactive) | max response (HEK293): -14.6% (inactive) | max response (HaCat [1]): 2.45% (inactive) | max response (KB-3-1): 3.01% (inactive) | outcome (NIH3T3 [2]): inactive | Potency (MCC-13): inactive | Potency (MCC-26): inactive | Potency (MKL-1): inactive | Potency (MKL-2): inactive | outcome (NIH3T3 [3]; [5]): inactive | Potency (UISO): inactive | Potency (WaGa): inactive

CCCOc1ccc2nc(NC(=O)OC)[nH]c2c1
Potency (TAB109): inactive | Potency (TAB113): inactive | Potency (TAB165): inactive | Potency (W2): inactive | Potency (CRL-7250): 668 nM (active) and 132 nM (active) | Potency (HEK293): 150 nM (active) | outcome (HaCat [1]): inactive | Potency (KB-3-1): 731 nM (active) | outcome (HACAT [4]): inactive | Potency (MCC-13): 188 nM (active)

O=C1c2c(O)cc(O)cc2OC(c2ccc(O)c(O)c2)C1O (configuration not stated)
max response (CRL-7250): -1.4% (inactive) | max response (HEK293): -0.947% (inactive) | max response (HaCat [1]): 2.31% (inactive) | outcome (KB-3-1): inactive | max response (NIH3T3 [2]): -9.07% (inactive) | Potency (MCC-13): inactive | Potency (MCC-26): inactive | Potency (MKL-1): inactive | Potency (MKL-2): inactive | Potency (UISO): inactive | Potency (WaGa): inactive

CCN(CC)CCOc1ccc(Nc2ncc3cc(-c4c(Cl)cccc4Cl)c(=O)n(C)c3n2)cc1
Potency (CRL-7250): 16.6 nM (active) | Potency (HEK293): 209 nM (active) | Potency (HaCat [1]): 264 nM (active) | Potency (KB-3-1): 296 nM (active) | Potency (NIH3T3 [2]): 74.3 nM (active) | Potency (MCC-13): 2640 nM (active) | Potency (MKL-1): 1320 nM (active) | Potency (MKL-2): 5260 nM (active) | Potency (UISO): 5260 nM (active) | Potency (WaGa): 2960 nM (active)

COC(=O)C1=C(C)NC(C)=C(C(=O)OC(C)C)C1c1cccc2nonc12 (configuration not stated)
max response (CRL-7250): -24.3% (inactive) | max response (HEK293): -10.7% (inactive) | max response (HaCat [1]): -5.13% (inactive) and 3.88% (inactive) | max response (KB-3-1): 5.12% (inactive) and -6.21% (inactive) | max response (NIH3T3 [2]): 1.63% (inactive) | Potency (MCC-13): inactive | Potency (MCC-26): inactive | Potency (MKL-1): inactive | Potency (MKL-2): inactive | Potency (UISO): inactive | Potency (WaGa): inactive | Potency (C33A): inactive | Potency (CAOV3): inactive

COc1cc(OC)c(C(=O)CCCN2CCCC2)c(OC)c1
Potency (TAB109): inactive | Potency (TAB113): inactive | Potency (TAB165): inactive | Potency (W2): inactive | outcome (CRL-7250): inactive | max response (HEK293): -1.67% (inactive) and -16.3% (inactive) | max response (HaCat [1]): 4.83% (inactive) and -3.89% (inactive) | max response (NIH3T3 [2]): -4.19% (inactive) | outcome (NIH3T3 [2]): inactive | Potency (MCC-13): inactive | Potency (MCC-26): inactive | Potency (MKL-1): inactive | Potency (MKL-2): inactive | outcome (NIH3T3 [3]; [5]): inactive | Potency (UISO): inactive | Potency (WaGa): inactive | Potency (C33A): inactive

Nc1ccc(S(N)(=O)=O)cc1
Potency (TAB109): inactive | Potency (TAB113): inactive | Potency (TAB165): inactive | Potency (W2): inactive | max response (CRL-7250): -3.82% (inactive) and 0.627% (inactive) | max response (HEK293): 0.928% (inactive) and -22.2% (inactive) | outcome (HaCat [1]): inactive | max response (NIH3T3 [2]): -7.64% (inactive) | outcome (NIH3T3 [2]): inactive | outcome (HACAT [4]): inactive | Potency (MCC-13): inactive | Potency (MCC-26): inactive | Potency (MKL-1): inactive | Potency (MKL-2): inactive | outcome (NIH3T3 [3]; [5]): inactive | Potency (UISO): inactive | Potency (WaGa): inactive | Potency (C33A): inactive | Potency (CAOV3): inactive

Nc1ncn([C@H]2C[C@H](O)[C@@H](CO)O2)c(=O)n1
max response (CRL-7250): -5.93% (inactive) and -8.36% (inactive) | Potency (HEK293): 18700 nM (active) | outcome (HaCat [1]): inactive | max response (NIH3T3 [2]): -24.2% (inactive) | outcome (HACAT [4]): inactive | Potency (MCC-13): inactive | Potency (MCC-26): inactive | Potency (MKL-1): inactive | Potency (MKL-2): inactive | Potency (UISO): inactive | Potency (WaGa): inactive | Potency (C33A): inactive | Potency (CAOV3): inactive
